# Measurements as given in PubChem BioAssay AID493240 (Broad Institute, 2011).
# Screen size: about 1,300 compounds; about 270 (21%) were called active. The rule behind the calls is not given here. A selection follows. Measured potencies and affinities stand elsewhere.
# Experiment: SK-MEL-5 parental cell viability loss, dose response, orthogonal assay for MITF inhibitor project, CellTiter-Glo, cherry-picked, set 3 (AID 493240)
# Conditions: SK-MEL-5 viability, ATP luminescence (CellTiter-Glo), 24 h; series mostly up to 35 µM
row,Compound,outcome
1,N/C(=N\OC(=O)c1ccncc1)c1cccc([N+](=O)[O-])c1,inactive
2,O=[N+]([O-])/C=C\c1ccc(N2CCOCC2)cc1,inactive
3,COc1cccc2sc(N3CCN(C(=O)c4ccc([N+](=O)[O-])o4)CC3)nc12,inactive
4,Oc1c(Cl)cc(Cl)cc1/C=N/Nc1ncc(Br)cn1,inactive
5,O=C(Cc1cccs1)NCc1ccc(Cl)cc1Cl,inactive
6,c1ccc(OCc2nc3ccccc3[nH]2)cc1,inactive
7,CC(=O)c1c(C)[nH]c(C(=O)Nc2ccc(C)c(C)c2)c1C,inactive
8,BrC(=C\c1ccccc1)/C=N/n1cnnc1,inactive
9,Nc1nc2ccccc2n1/N=C/c1ccc(-c2ccccc2)o1,inactive
10,Cc1cc2ncn(/N=C/c3ccc([N+](=O)[O-])o3)c2cc1C,inactive
11,O=[N+]([O-])c1ccc(/C=N/n2c(CO)nc3ccccc32)s1,inactive
12,CN(C(=O)/C=C/c1ccc([N+](=O)[O-])s1)c1ccccc1,inactive
13,Cc1ccc(C)c(-n2c3nc(=O)[nH]c(=O)c-3cc3cc([N+](=O)[O-])ccc32)c1,inactive
14,O=C(Nc1ccc(F)c(Cl)c1)c1ccc2c(c1)OCO2,inactive
15,COc1ccccc1N1CCN(/N=C\c2ccccc2)CC1,inactive
16,CC(C)(C)N=Cc1cc(-c2ccccc2)sc1O,inactive
17,N#Cc1ccc(-c2cccnc2)nc1SCC(=O)c1ccccc1,inactive
18,COc1ccc(C(=O)Nc2nc3ccc(OC)cc3s2)cc1,inactive
19,CC(=C/c1ccco1)/C=N/N1CCN(c2ccccc2)CC1,inactive
20,CCCN(CC(=O)Nc1ccccc1C)C(=O)CCl,inactive
21,Cc1nc(-c2ccccn2)sc1C(=O)Nc1ccc(F)cc1F,inactive
22,CC(=O)Nc1cccc2c1Cc1ccccc1-2,inactive
23,COc1ccc(N/C=C\C(=O)c2ccc3ccccc3c2)cc1,inactive
24,Cc1c(NC(=O)c2ccc([N+](=O)[O-])o2)cccc1-c1nc2ncccc2o1,inactive
25,CCN(CC)S(=O)(=O)c1cccc(C(=O)N/N=C(\C)c2ccc(O)cc2O)c1,inactive

row,Compound,outcome
1,CCCCCCN1C=CC(=C2C(=O)c3ccccc3C2=O)C=C1,inactive
2,CC(C)CC(=O)NC(c1cccs1)c1ccc2cccnc2c1O (stereo not drawn),inactive
3,COCCN(C(=O)CCl)C(C(=O)NC1CCCCC1)c1ccccc1C (stereo not drawn),inactive
4,COc1ccc(/C=C/C(=O)NC(=S)N2CCN(c3ccccc3OC)CC2)cc1,inactive
5,O=C(/C=C/c1ccccc1Cl)NC1CCCCC1,inactive
6,COCCn1c(C)cc(C(=O)CSc2nnc(C)s2)c1C,inactive
7,c1ccc(CSc2nnc(-c3ccco3)n2Cc2ccco2)cc1,inactive
8,N#Cc1c(NC(=O)CSc2ncn[nH]2)sc2c1CCCC2,inactive
9,COc1ccc(-c2cc(-c3ccc(OC)c(OC)c3)n[nH]2)c(O)c1,inactive
10,CCCC1=Nc2cc(C(=O)NCCN3CCCC3)ccc2Sc2ccccc21,inactive
11,N#CC(C#N)=C1C=CC=CN1/C(=C\c1ccco1)C(=O)c1ccc(Cl)cc1,inactive
12,O=C(Nc1ccc2c(c1)OCCO2)c1coc2ccccc2c1=O,inactive
13,O=C(NCc1ccccc1)NC1(C(=O)Nc2ccc3c(c2)OCCO3)CCCCC1,inactive
14,CCOC(=O)/C=c1\s/c(=C\c2ccc3cc(OC)ccc3c2)c(=O)n1CC(=O)NCC1CCCO1 (stereo not drawn),inactive
15,COc1ccc(N(CC(=O)NCC2CCCO2)S(=O)(=O)c2ccccc2)cc1OC (stereo not drawn),inactive
16,COc1ccc(/C=N/NC(=O)Cc2cccs2)cc1,inactive
17,CC(C)(C)C(=O)Cn1ncc(Br)c(Br)c1=O,inactive
18,Cn1cc(C(=O)CCl)c2ccccc21,inactive
19,Cc1ccc2c(C(=O)CCl)c(C)[nH]c2c1,inactive
20,COc1ccccc1N1C(=O)N(C(C)=O)C2C1Nc1ccccc1N2C (stereo not drawn),inactive
21,Cc1cccc(OCc2nc3ccccc3n2C)c1,inactive
22,Cc1nc(NC(=O)C2CC2)sc1C(=O)Nc1ccccc1Cl,inactive
23,O=C(CC(=O)c1ccccc1)Nc1ccccc1,inactive
24,CCOc1ccc(N=C(C)C2=C(O)c3ccccc3C2=O)cc1,inactive
25,CCCCOC(=O)Nc1ccc2c(C)cc(=O)oc2c1,inactive

row,Compound,outcome
1,COc1ccc(S(=O)NC2CCCCC2)c(OC)c1C (stereo not drawn),inactive
2,COc1cc(CN2CCC(Cc3ccccc3)CC2)cc(OC)c1OC,inactive
3,CCOC(=O)C1(Cc2cccc(OC)c2)CCCN(C(=O)CSC)C1 (stereo not drawn),inactive
4,CC(C)(C)c1ccc(C(=O)N2CCCCCC2=O)cc1,inactive
5,C=CC[n+]1c(-c2ccc(C)cc2)csc1Nc1ccc(NC(C)=O)cc1,inactive
6,O=C1c2ccccc2C(=O)N1CCOc1ccccc1,inactive
7,CC(C)(C)c1ccc(OCCCNCc2ccccc2)cc1,inactive
8,CCOC(=O)c1cc(-c2ccc(OC)cc2)n[nH]1,inactive
9,COc1ccc(C(=O)Nc2ccc(C)cn2)c(OC)c1,inactive
10,O=C(N/N=C/c1ccccn1)c1cc([N+](=O)[O-])cc([N+](=O)[O-])c1,inactive
11,COc1ccc(C(C(=O)NC2CCCCC2)N(C(=O)CCl)c2ccc(OC)cc2)cc1 (stereo not drawn),inactive
12,COc1ccc(N(C(=O)CCl)C(C(=O)NC2CCCCC2)c2cccnc2)cc1 (stereo not drawn),inactive
13,O=C1c2ccccc2S(=O)(=O)N1Cc1nc2ccccc2s1,inactive
14,CCn1c(C)cc(C(=O)CN2C(=O)c3ccccc3S2(=O)=O)c1C,inactive
15,CCCC(=O)NC(c1ccc(OC)c(OC)c1)c1cc(Cl)c2cccnc2c1O (stereo not drawn),inactive
16,O=C(Nc1nc(-c2ccccn2)cs1)c1ccc(F)c(S(=O)(=O)N2CCOCC2)c1,inactive
17,Cn1cc([N+](=O)[O-])c(C(=O)Nc2nc(-c3ccc(Cl)cc3)cs2)n1,inactive
18,CC1CCCCC1NC(=O)/C(C#N)=C/C=C/c1ccccc1[N+](=O)[O-] (stereo not drawn),inactive
19,OCC1OC(n2cnc3c(NCc4ccco4)ncnc32)C(O)C1O (stereo not drawn),inactive
20,COc1cccc(/C=N/NC(=O)CN2CC(c3ccccc3)CC2=O)c1OC (stereo not drawn),inactive
21,CCN1CCc2c(sc(NC(=O)c3ccc(S(=O)(=O)N4CCCCCC4)cc3)c2C(=O)NC)C1,inactive
22,Cc1scc(C(=O)N/N=C/c2ccc([N+](=O)[O-])o2)c1C,inactive
23,O=[N+]([O-])c1ccc(Sc2cc[n+]([O-])c3ccccc23)c([N+](=O)[O-])c1,inactive
